# From PubChem BioAssay
# The list is not random: actives were taken first. Their share in the collection is about 0.86%.
# TLR9-MyD88 inh – inhibitors of human TLR9-MyD88 binding; CHO BLA complementation TLR9-MyD88, CCF4 FRET ratio; inhibition, % at 4.98 µM; 340,000 compounds, 0.21% hits; AID 504734;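 active means inhibition above the mean over all tested compounds plus 3 SD, cut at about 21% in these data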;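 further: 0% = DMSO only wells and 100% = clavulanate BLA inhibitor control wells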
# IDE act – activators of human insulin-degrading enzyme in cells; HEK cells, FAbeta-B cleavage, fluorescence polarization; 0% vehicle, 100% cell-free pure enzyme wells; AID 493087; activation, % at 5.96 µM; 340,000 compounds, 0.073% hits; P14735;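 active means activation above the mean of all tested compounds plus 3 SD, set per screening campaign, cut at about 17% in these data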
# NOD2 RIPK2 PPI – inhibitors of human NOD2-RIPK2 interaction; CHO BLA complementation NOD2-RIPK2, CCF4 ratio; inhibition, % at 4.98 µM; 360,000 compounds, 0.38% hits; in the data active means inhibition above about 21%;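 further: 0% = vehicle only and 100% = reference blocker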
# Target sequence (O43353 whole entry, looked up): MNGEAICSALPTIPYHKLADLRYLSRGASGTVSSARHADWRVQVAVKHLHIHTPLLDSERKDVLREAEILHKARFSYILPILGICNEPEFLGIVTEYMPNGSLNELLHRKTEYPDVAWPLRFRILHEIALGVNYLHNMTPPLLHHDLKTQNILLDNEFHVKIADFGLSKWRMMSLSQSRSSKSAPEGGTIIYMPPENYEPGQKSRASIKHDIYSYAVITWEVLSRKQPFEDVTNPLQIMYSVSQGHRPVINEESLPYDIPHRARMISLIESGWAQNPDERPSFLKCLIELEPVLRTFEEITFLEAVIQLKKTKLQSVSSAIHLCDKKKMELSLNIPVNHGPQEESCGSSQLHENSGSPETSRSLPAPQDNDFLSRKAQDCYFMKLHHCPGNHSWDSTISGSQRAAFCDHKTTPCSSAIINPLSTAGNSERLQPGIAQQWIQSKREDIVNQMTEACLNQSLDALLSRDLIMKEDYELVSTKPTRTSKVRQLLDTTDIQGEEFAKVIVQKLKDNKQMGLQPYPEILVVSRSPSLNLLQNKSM
# IDE cell inh – inhibitors of human insulin-degrading enzyme in cells; 320,000 compounds, 0.41% hits; AID 434962; HEK cells, FAbetaB cleavage, fluorescence polarization; P14735; inhibition, % at 5.59 µM;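 active means percent inhibition above the average of all tested compounds plus 3 SD, set per screening campaign, cut at about 16% in these data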;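 further: IDE supplied by intact live HEK cells; FP after avidin binding of uncleaved biotin substrate so inhibition keeps polarization high; 0% = DMSO wells and 100% = 60 µM reference IDE inhibitor Ii1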
# TLR4 MyD88 comp – blocks binding of human TLR4 to MyD88; inhibition, % at 8.4 µM; HeLa CL3-4 TLR4/MyD88 BLA complementation, FRET ratio; 200,000 compounds, 0.18% hits; O00206+Q99836; in the data active means inhibition above about 25%;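 further: 0% = vehicle and 100% = reference inhibitor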
# NOD2-RIPK2 conf – NOD2-RIPK2 interaction inhibition confirmed; shares compounds with NOD2 RIPK2 PPI; CHO cells, NOD2-RIPK2 BLA complementation, CCF4 FRET; inhibition, % at 4.98 µM; 1,200 compounds, 70% hits; AID 624370;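 active means mean inhibition across replicates above a set limit taken from the earlier primary screen, cut at about 21% in these data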;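 further: 0% = DMSO-only wells and the high end = clavulanate BLA-blocked wells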
# NOD2 BLA counter – NOD2-RIPK2 counterscreen BLA reporter activity; shares compounds with NOD2 RIPK2 PPI; CHO BLA reporter, CCF4 FRET ratio; inhibition, % at 4.98 µM; 1,200 compounds, 57% hits;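 active means mean inhibition above the low-control mean inhibition plus three low-control SD, cut at about 11% in these data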;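 further: 0% = DMSO only wells and 100% = clavulanate high control wells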
# The depositor's hits bear a star; nt = no result given.
SMILES,TLR9-MyD88 inh,IDE act,NOD2 RIPK2 PPI,IDE cell inh,TLR4 MyD88 comp,NOD2-RIPK2 conf,NOD2 BLA counter
CCc1ccc(NC(=O)Cn2c(=O)c3cccn3c3ccccc32)cc1,-2,-4,22*,-1,nt,11,-2
COc1cc(/C=C2\SC(=O)N(c3ccc(O)cc3)C2=O)cc(OC)c1OC,-8,4,3,1,nt,nt,nt
COc1ccc(OC)c(/C=C/C(=O)OCC(=O)N2C(C)CCCC2C)c1 (stereo not drawn),1,3,21*,2,nt,5,0
Cc1ccc2nc(N3CCN(C=O)CC3)nc(-c3ccccc3)c2c1,19,0,26*,-1,9,29*,38*
CC(=O)c1cc(NC(=O)c2cccc(C(F)(F)F)c2)c(=O)oc1/C=C/N(C)C,-5,-14,0,6,2,nt,nt
CCOCC(=O)Nc1c(C(=O)Nc2ccccc2OC)oc2ccccc12,-2,-2,2,4,-4,nt,nt
Cc1cccc([C@@H]2C[C@H]3CN(Cc4cccc(Cl)c4)C(=O)[C@]34CCCN24)n1,-4,-1,-15,5,7,nt,nt
COc1ccc([N+](=O)[O-])c(S(=O)(=O)c2ccccc2)n1,nt,nt,33*,-1,nt,59*,-4
CCCCCC[n+]1ccccc1/C=C/c1ccc(N(C)C)cc1,nt,nt,33*,nt,nt,41*,41*
CC(Sc1ccc(Cl)cc1)C(=O)Nc1ccc2c(c1)OCO2 (stereo not drawn),-22,2,-8,5,-1,nt,nt
CCOC(=O)C[n+]1ccc2c([nH]c3ccccc32)c1C,-5,-5,38*,2,nt,3,-4
CSc1nnc(NC(=O)c2nc(S(=O)(=O)Cc3ccccc3F)ncc2Cl)s1,5,-2,7,2,nt,nt,nt
Cc1ccc(C2=CC(c3cccs3)n3nnnc3N2)cc1 (stereo not drawn),-3,-2,0,1,-11,nt,nt
O=C(Nc1cccc(N2C(=O)C=CC2=O)c1)c1cccs1,30*,-22,22*,1,nt,74*,12*
CCCCN(C)C(=O)c1nc2ccccn2c1CN1CCSCC1,-2,4,0,0,-3,nt,nt
Cc1ccc(-c2noc(CCC(=O)NCCCN3CCN(c4cccc(Cl)c4)CC3)n2)cc1,-5,2,29*,1,-4,15,-1
O=C1/C(=C/c2ccc(Br)cc2)Oc2cc(O)ccc21,18,-12,25*,13,nt,37*,42*
O=[N+]([O-])c1ccc(N/N=C/c2cccc(O)c2)cc1,7,-4,22*,-2,nt,24*,32*
COC(=O)[C@@]12C[C@@H](CC(=O)NCCc3ccccc3OC)C(=O)N(Cc3ccco3)C1=CCC(C)(C)C2,nt,nt,14,nt,nt,nt,nt
COc1ccc(NC(=O)C(C2CC2)n2c(=O)c(-c3cc4ccccc4[nH]3)nc3ccccc32)cc1 (stereo not drawn),nt,nt,46*,nt,nt,40*,67*
CCCn1c(SCC(=O)NC(C)C)nc2sc3c(c2c1=O)CCC3,-2,-1,-8,-4,nt,nt,nt
CN1OC[C@@H]2CN(S(=O)(=O)c3ccccc3)[C@H](c3ccccc3Br)C[C@@H]21,nt,nt,33*,nt,nt,-5,-5
CCn1c(SCC(=O)NCCCN2CCCC2=O)nnc1-c1cccc(C)c1,2,-1,-2,nt,nt,nt,nt
FC(F)(F)c1cnc2c(c1)Nc1ccccc1S2,10,-3,22*,3,-2,9,5
N#Cc1ccc(C(C(=O)NCc2ccccc2)n2c(=O)c(-c3cc4ccccc4[nH]3)nc3ccccc32)cc1 (stereo not drawn),nt,nt,58*,nt,nt,54*,72*
O=C(CCc1c[nH]c2ccccc12)NCc1ccc2c(c1)OCO2,1,7,-2,-5,12,nt,nt
COc1ccc(CCNc2ncnc3c2c(C)c(C)n3CCO)cc1OC,-2,5,1,-1,nt,nt,nt
CCCCc1c(C)nn(-c2nnc3c4ccccc4n(CC)c3n2)c1C,12,4,3,-2,9,nt,nt
COc1ccccc1Cc1c(C(C)(C)C)nc2cc(C)c(Br)c(C)n12,nt,nt,24*,nt,nt,-3,12*
CN(C)CCCN(C(=O)COc1ccc(Cl)cc1)c1nc2c(F)cccc2s1,4,1,-6,-5,2,nt,nt
